# Experimental data from PubChem BioAssay AID540332 (The Scripps Research Institute Molecular Screening Center, 2011).
# Unmarked numbers belong to inactive results. The rule behind the calls is not given here.
# Test system: Rolipram
# Experiment: selectivity profile across receptors and CYP450s – biochemical, Ricerca HitProfilingScreen, CYP450, set 2, selectivity assay for S1P4 agonist project, profiling panel (AID 540332)
# Conditions: at 30 µM; active compounds read high
structure (smiles),measurement,value
COCCN=C1S/C(=C\c2cc(C)n(-c3ccc(F)cc3F)c2C)C(=O)N1C,inhibition,15%
